Source: PubChem BioAssay (EPA / NIEHS)
Inconclusive results are not listed. The source made the active and inactive calls. The calls were made as follows, unless noted: active = hit-call score of the fitted dose curve at least 0.9, where 1 is the maximum; inconclusive = response in the unintended direction; inactive = score below 0.9.

How the values were obtained:
[1] = TOX21_p53_BLA_p2_viability: Viability Assessment in the Tox21 HCT-116 p53 Agonism Beta-lactamase Assay, Phase 2 (AID 2283591);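 also: compound exposure lasted 16 h at 37 °C; actives lower the ATP signal meaning cytotoxicity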
In short: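 Cytotoxicity readout: CellTiter-Glo ATP luminescence, 30 min at room temperature, after the beta-lactamase read. Cells were HCT116 exposed 16 h at 37C to compounds pin-transferred at 217-fold dilution from DMSO stocks.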

[2] = biological target: Cellular tumor antigen p53 (Homo sapiens) (UniProt P04637); test: TOX21_p53_BLA_p2_ratio: Tox21 HCT-116 p53 Agonism Beta-lactamase Assay, Ratio, Phase 2 (AID 2283592)
In short: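 Ratio endpoint: beta-lactamase cleavage of CCF4-AM, blue (460 nm) over green (530 nm). HCT116 reporter line; 16 h treatment, 37C; substrate 2 h RT.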

[3] = TOX21_p53_BLA_p3_viability: Viability Assessment in the Tox21 HCT-116 p53 Agonism Beta-lactamase Assay, Phase 3 (AID 2283593);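 also: cells exposed to compound for 16 h before reading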
In short: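 Cellular ATP was quantified by CellTiter-Glo luminescence, read after 30 min at room temperature. Beforehand, HCT116 cells (4000/well) received compound 5 h post-seeding, 217-fold diluted from DMSO, then incubated 16 h at 37C.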

[4] = biological target: Cellular tumor antigen p53 (Homo sapiens) (UniProt P04637); test: TOX21_p53_BLA_p3_ratio: Tox21 HCT-116 p53 Agonism Beta-lactamase Assay, Ratio, Phase 3 (AID 2283596)
In short: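 Cells were seeded at 4000/well, rested 5 h at 37C, then dosed with DMSO compound solutions (217-fold dilution) for 16 h. CCF4-AM substrate was loaded for 2 h at room temperature, and the 460/530 nm emission ratio was fitted for gain of signal versus DMSO.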

[5] = biological target: Cellular tumor antigen p53 (Homo sapiens) (UniProt P04637); test: TOX21_p53_BLA_p5_ratio: Tox21 HCT-116 p53 Agonism Beta-lactamase Assay, Ratio, Phase 5 (AID 2283599)
In short: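 Beta-lactamase reporter ratio (blue 460 nm over green 530 nm, 405 nm excitation) after 2 h CCF4-AM loading, in HCT-116 cells exposed 16 h at 37 C to compounds pinned at 217-fold dilution. Increases relative to DMSO baseline scored.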

[6] = biological target: Cellular tumor antigen p53 (Homo sapiens) (UniProt P04637); test: TOX21_p53_BLA_p4_ratio: Tox21 HCT-116 p53 Agonism Beta-lactamase Assay, Ratio, Phase 4 (AID 2283601)
In short: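 Signal is the blue/green (460nm/530nm) ratio of cleaved versus uncleaved CCF4-AM substrate, read after 2 h substrate loading. Cells were HCT116 carrying the p53-responsive beta-lactamase reporter, dosed 16 h at 37C, 5% CO2; CellTiter-Glo measured in parallel.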

[7] = TOX21_p53_BLA_p5_viability: Viability Assessment in the Tox21 HCT-116 p53 Agonism Beta-lactamase Assay, Phase 5 (AID 2283600)
In short: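 Luciferase-coupled ATP quantitation of cells treated for 16 h (37C, 5% CO2) with test chemicals delivered in DMSO via a 217-fold dilution; 4000 cells/well; reagent incubated 30 min at room temperature before luminescence reading.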

[8] = biological target: Thyroid hormone receptor alpha (Rattus norvegicus) + Thyroid hormone receptor beta (Rattus norvegicus) (UniProt P18113+P63059); test: TOX21_TR_LUC_GH3_Antagonist_Followup: Tox21 GH3 Thyroid Hormone Receptor Antagonism Luciferase Follow-Up Assay (AID 2283942)
In short: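 Loss of T3-driven (1.0 nM final) reporter activity in GH3 cells was read by ONE-Glo luminescence after 24 h incubation at 37C; 15-point compound series spanned 92 uM to 5nM final, 1,500 cells/well.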

[9] = biological target: THRA (gene 7067) (UniProt P10827); test: TOX21_TRA_COA_Antagonist_Followup_ratio: Tox21 Thyroid Hormone Receptor alpha Antagonism through Coactivator Recruitment Follow-Up Assay, Ratio (AID 2283953)
In short: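 GST-TRα LBD 2.5 nM, BSA 0.10%, + cpd; then FITC-SRC-2 peptide 200 nM + Tb-anti-GST Ab 2 nM. TR-FRET ratio 520/495 nm. Norm: DMSO = 0%, T3 = 100%.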

[10] = TOX21_TRB_BLA_Antagonist_Followup_viability: Viability Assessment in the Tox21 Thyroid Hormone Receptor beta Antagonism Beta-lactamase (BLA) Follow-Up Assay (AID 2283961)
In short: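 HEK293T cells stably expressing GAL4-DBD/human TRβ-LBD with UAS-bla reporter, 3,000 cells/well in phenol red-free DMEM, 2% charcoal-stripped FBS. Compounds at 11 concentrations in triplicate, 18 h at 37C/5% CO2; viability by CellTiter-Glo luminescence after 30 min at room temperature.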

[11] = biological target: Retinoic acid receptor RXR-alpha (Homo sapiens) (UniProt P19793); test: TOX21_TR_RXR_BLA_Antagonist_Followup_ratio: Tox21 Thyroid Hormone Receptor beta Retinoid X Receptor alpha (RXRa) Antagonism Beta-lactamase (BLA) Follow-Up Assay, Ratio (AID 2283972)
In short: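 RXRa-UAS-bla HEK293T cells in phenol red-free DMEM with 2% charcoal-stripped FBS; compounds at 11 concentrations in triplicate, 16 h at 37C. LiveBLAzer FRET-B/CCF4-AM substrate 2 h at room temperature; read as 460:530 nm ratio versus DMSO.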

[12] = CCTE_Harrill_HTTr_Viability_MCF7: CCTE's 6-hour Cell Viability Assessment for the High-Throughput Transcriptomics (HTTr) Platform, in MCF-7 cells cultured in DMEM + 10% fetal bovine serum, Harrill Lab (AID 2284010; active = hit-call score of the fitted dose curve at least 0.9, where 1 is the maximum; inactive = score below 0.9)
In short: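 Propidium iodide exclusion, imaged by high-content analysis, gauged viability after a six-hour exposure across eight concentrations. Cells were MCF-7 grown in DMEM with 10% fetal bovine serum; fits run in both directions against DMSO.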

[13] = CCTE_Harrill_HTTr_Apoptosis_MCF7: CCTE's 6-hour Apoptosis Assessment for the High-Throughput Transcriptomics (HTTr) Platform, in MCF-7 cells cultured in DMEM + 10% fetal bovine serum, Harrill Lab (AID 2284011; active = hit-call score of the fitted dose curve at least 0.9, where 1 is the maximum; inactive = score below 0.9)
In short: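 MCF-7 cells in DMEM + 10% fetal bovine serum were exposed to chemicals for 6 hours over an eight-point dilution series. Caspase-3/7 activation was imaged by high content imaging with CellEvent Caspase 3/7 Green; bidirectional fitting used DMSO as baseline.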

[14] = CCTE_Harrill_HTTr_CellCount_MCF7: CCTE's Cell Proliferation Assessment for the High-Throughput Transcriptomics (HTTr) Platform, Harrill Lab (AID 2284012);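 also: cells exposed to compound for six hours; intended direction is loss of nuclei count meaning fewer cells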
In short: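 Cell count from high-content imaging of Hoechst-labeled nuclei serves as viability/growth readout. Chemicals were applied to MCF-7 cells in eight concentrations for six hours, with fitting in both directions relative to DMSO.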

Measured: AC50

Chain of Cellular tumor antigen p53 (Homo sapiens) (P04637 whole entry, looked up): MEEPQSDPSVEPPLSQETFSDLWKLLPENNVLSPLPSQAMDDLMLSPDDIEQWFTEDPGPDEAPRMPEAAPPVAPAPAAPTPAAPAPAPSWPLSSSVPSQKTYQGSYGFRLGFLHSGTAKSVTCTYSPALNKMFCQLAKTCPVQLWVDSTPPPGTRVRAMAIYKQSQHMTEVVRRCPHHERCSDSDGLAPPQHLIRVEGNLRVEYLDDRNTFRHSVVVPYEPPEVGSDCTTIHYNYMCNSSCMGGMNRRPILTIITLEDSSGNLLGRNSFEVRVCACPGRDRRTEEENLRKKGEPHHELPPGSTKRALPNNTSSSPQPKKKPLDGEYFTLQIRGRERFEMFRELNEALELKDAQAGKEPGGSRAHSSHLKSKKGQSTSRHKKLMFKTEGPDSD
Chain of THRA (gene 7067) (P10827 whole entry, looked up, the tested form may be a part): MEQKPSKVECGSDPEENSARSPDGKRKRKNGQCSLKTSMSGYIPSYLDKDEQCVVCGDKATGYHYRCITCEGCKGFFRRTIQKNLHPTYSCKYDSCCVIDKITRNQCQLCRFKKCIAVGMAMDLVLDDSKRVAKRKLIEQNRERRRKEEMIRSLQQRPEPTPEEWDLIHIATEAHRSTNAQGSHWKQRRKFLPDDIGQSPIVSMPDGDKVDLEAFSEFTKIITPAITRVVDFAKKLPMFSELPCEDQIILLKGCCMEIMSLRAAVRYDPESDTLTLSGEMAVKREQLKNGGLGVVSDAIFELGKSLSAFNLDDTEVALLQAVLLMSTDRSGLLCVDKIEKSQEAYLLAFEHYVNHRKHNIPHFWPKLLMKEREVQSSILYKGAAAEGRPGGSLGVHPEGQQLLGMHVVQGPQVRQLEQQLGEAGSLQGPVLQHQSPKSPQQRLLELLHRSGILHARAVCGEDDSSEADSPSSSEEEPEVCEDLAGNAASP
Chain of Retinoic acid receptor RXR-alpha (Homo sapiens) (P19793 whole entry, looked up): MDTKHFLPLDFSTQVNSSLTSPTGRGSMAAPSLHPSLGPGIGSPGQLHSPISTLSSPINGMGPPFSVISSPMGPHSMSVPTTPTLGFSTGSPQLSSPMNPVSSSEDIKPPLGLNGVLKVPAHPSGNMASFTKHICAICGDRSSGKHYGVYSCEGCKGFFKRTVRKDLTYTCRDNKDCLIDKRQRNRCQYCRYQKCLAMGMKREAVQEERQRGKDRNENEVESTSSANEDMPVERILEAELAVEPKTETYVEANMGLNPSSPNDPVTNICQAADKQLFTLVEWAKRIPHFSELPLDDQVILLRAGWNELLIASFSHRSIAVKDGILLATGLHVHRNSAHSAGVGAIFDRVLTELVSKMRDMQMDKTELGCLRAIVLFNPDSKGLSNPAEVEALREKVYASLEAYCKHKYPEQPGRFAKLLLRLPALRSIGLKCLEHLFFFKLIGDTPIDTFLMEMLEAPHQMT

CN1CCN(c2c(F)cc3c(=O)c(C(=O)O)cn(CCF)c3c2F)CC1
inactive: [1] | [2] | [3] | [4] | [5] | [6]

CCCCc1nc(Cl)c(CO)n1Cc1ccc(-c2ccccc2-c2nn[nH]n2)cc1
inactive: [1] | [2] | [3] | [4] | [5] | [7] | [6]

C=C1c2cccc(O)c2C(O)=C2C(=O)[C@]3(O)C(O)=C(C(N)=O)C(=O)[C@@H](N(C)C)[C@@H]3[C@@H](O)[C@H]12
inactive: [1] | [2] | [3] | [4] | [5] | [7] | [6]

C[N+](C)(C)CC(O)CC(=O)[O-] (configuration not stated)
inactive: [1] | [2] | [3] | [4] | [5] | [7] | [6]

CC[C@@]1(O)C(=O)OCc2c1cc1n(c2=O)Cc2cc3c(CN(C)C)c(O)ccc3nc2-1
inactive: [8] | [9] | [10] | [11]
active: [1] 7.02 µM | [2] 0.807 µM | [3] 7.35 µM | [4] 0.381 µM | [5] 0.692 µM | [7] 7.27 µM | [6] 6.7 µM

CC(C)(C)CC(=O)OCC(=O)[C@@]12OC(C)(C)O[C@@H]1C[C@H]1[C@@H]3CCC4=CC(=O)C=C[C@]4(C)[C@@]3(F)[C@@H](O)C[C@@]12C
inactive: [1] | [2] | [3] | [4] | [5] | [7] | [6]

N=C(N)n1cccn1
inactive: [1] | [2] | [3] | [4] | [5] | [6]

CCC1(CO)COCOC1
inactive: [1] | [2] | [3] | [4] | [5] | [6]

CO[C@H]1/C=C/O[C@@]2(C)Oc3c(C)c(O)c4c(O)c(c(/C=N/N5CCN(C6CCCC6)CC5)c(O)c4c3C2=O)NC(=O)/C(C)=C\C=C\[C@H](C)[C@H](O)[C@@H](C)[C@@H](O)[C@@H](C)[C@H](OC(C)=O)[C@@H]1C
active: [1] 33.8 µM | [2] 43.8 µM | [3] 35.3 µM | [4] 42.8 µM | [5] 43.2 µM | [7] 42.8 µM | [6] 36.8 µM

O=C(OOC(=O)c1ccccc1)c1ccccc1
not listed: [8] | [9] | [10] | [11]
inactive: all other assays above

CC(C)(C)OC(=O)c1ccccc1C(=O)O
inactive: [1] | [2] | [3] | [4] | [5] | [7] | [6]

CC(=O)c1sc(C)nc1C
inactive: [1] | [2] | [3] | [4] | [5] | [6]
